Measured values taken from the supplement of paper PMC12669032.
Several values for one entry are separate records, joined by “and”; a condition that tells them apart may be missing. Equal values may be shown once. Values without a mark were called inactive.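 Rule for the calls: active = AUC reduced over 20% with Padj below 0.05 in at least 2 of 3 replicates; inactive = otherwise.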

These compounds were tested on Akkermansia muciniphila (assay: growth AUC relative to DMSO control (median of replicates) (fraction); higher = more growth (less inhibition), active = hit call of the paper). Conditions: 20 µM; 24 h.
Method in brief: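 Gut bacterial monocultures were grown anaerobically at 37 °C in mGAM, starting at OD600 0.05, with 20 µM compound (1% DMSO) in round-bottom 96-well plates under pierced gas-permeable seals. OD600 was read hourly for 24 h. Area under the growth curve (minimum OD set to 0) was normalised to the plate median of DMSO controls, or to row and column medians on the industrial chemical plate. The value is the median of three biological replicates grown on separate days.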

First: CCCCOC(=O)[C@@H](C)Oc1ccc(Oc2ccc(C#N)cc2F)cc1
Second: CCOP(=O)(OCC)ON1C(=O)c2cccc3cccc(c23)C1=O
The “growth AUC” value of the first is higher: 1.1 for the first, 1.01 for the second.

Compared with `Clc1cc(Cl)c(Cl)c(Cl)c1`, `O=[N+]([O-])c1c(Cl)c(Cl)cc(Cl)c1Cl` is higher in “growth AUC” value: 0.953 for the first, 1.02 for the second.

Going from `CN(C)C(=O)Nc1cccc(C(F)(F)F)c1` to `CN(C)C(=O)Nc1cccc(OC(=O)NC(C)(C)C)c1`, the “growth AUC” value rises from 0.966 to 1.19.

First: CCOP(=O)(NC(C)C)Oc1ccc(SC)c(C)c1 (stereo unspecified)
Second: CCOP(=O)(SC(C)CC)N1CCSC1=O (stereo unspecified)
The “growth AUC” value of the first is higher: 1.19 for the first, 0.9 for the second.

First: ClCC(Br)CBr (stereo unspecified)
Second: CCS(=O)c1c(C#N)nn(-c2c(Cl)cc(C(F)(F)F)cc2Cl)c1N (stereo unspecified)
The “growth AUC” value of the first is higher: 0.997 for the first, 0.952 for the second.

First: CNC(=O)Oc1cccc2c1OC(C)(C)C2O (stereo unspecified)
Second: CCCCN(CCCC)SN(C)C(=O)Oc1cccc2c1OC(C)(C)C2
The “growth AUC” value of the first is higher: 1.07 for the first, 1.03 for the second.

Going from `O=C(O)C(F)(F)C(F)(F)C(F)(F)C(F)(F)C(F)(F)C(F)(F)F` to `O=C(O)c1ccccc1C(=O)Nc1cccc2ccccc12`, the “growth AUC” value rises from 0.965 to 1.04.

`C[n+]1ccc(-c2cc[n+](C)cc2)cc1.O.[Cl-].[Cl-]` was tested, and the “growth AUC” value was 0.705.

`O=S1OC[C@@H]2[C@H](CO1)[C@]1(Cl)C(Cl)=C(Cl)[C@@]2(Cl)C1(Cl)Cl` (stereo partly specified) was tested, and the “growth AUC” value was 0.871 and 0.977.
